These results are taken from the supplement of paper PMC11417369.

In all, about 25,000 sequences were measured (“ln(normalized median fluorescence intensity)”: median about 9.3, highest 2% from about 10 on). This is one part of a sample in which the highest values are shown more often than they occur.

This assay concerns PF3D7_0420300 AP2 domain 1 (GST-tagged). As to the kind of experiment: gcPBM binding intensity (ln(normalized median fluorescence intensity)); higher = stronger DNA binding. In outline: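 Alexa488 anti-GST antibody, scanned at 488 nm, detected GST-tagged P. falciparum DNA-binding domains that had been expressed in E. coli and incubated for 1 h on an Agilent 4 × 180k array. The array carried primer-extended double-stranded 36-bp intergenic genomic probes and negative controls. Binding intensity is the highest Masliner-normalised natural-log median intensity across replicate spots of either orientation of each probe.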
With “AAGGCAAACAAACACACACACATATATACATATATA [CACACA_site2122]”, the “gcPBM binding intensity (ln)” value was 9.98.

“TAAATATTATATTTATGTACATAAGTTTTTTTTAAT [XGTACX_site3559]”: the “gcPBM binding intensity (ln)” value came out at 9.08.

Take “TACTTTTATATGAATACACACAGGAATATATATATG [CACACA_site3568]”: the “gcPBM binding intensity (ln)” value was found to be 9.48.

Regarding “CATACATACAAACACACACACACACCCATATATATA [CACACA_site2918]”, the “gcPBM binding intensity (ln)” value worked out at 10.4.

On to TTCATTCAAATTAACGTGCACATTATTAGTAAAAAC, for which the “gcPBM binding intensity (ln)” value amounted to 9.08.

As to “AATTCTTTCATATATTGTACGTATTCCCATAAAATA [XGTACX_site5923]”, the “gcPBM binding intensity (ln)” value turned out to be 9.36.

On to “ATTGCATATAATGGCACACATAAATCCATAATATAT [CACACA_site297]”, for which the “gcPBM binding intensity (ln)” value is 9.29.

Consider “TACACCAAAAAAAAACGTACAAAATCCCACCCAGAC [XGTACX_site4622]”, for which the “gcPBM binding intensity (ln)” value turned out to be 10.6.

Consider “AACATATACACGAACACACACACATATATATATATA [CACACA_site502]”, for which the “gcPBM binding intensity (ln)” value came out at 10.1.

Take “TATACACATAGACACACACACATACACGCACATACA [CACACA_site6908]”: the “gcPBM binding intensity (ln)” value is 10.1.

Turning to “TATTTTCTCTTAAAAAGTACTCATATATACATTTAT [XGTACX_site7748]”, the “gcPBM binding intensity (ln)” value was determined as 9.07.

Turning to “TTTATATTATAATATAATAATGATCTTAATTTTTTT [XGTACX_negctrl_site100]”, the “gcPBM binding intensity (ln)” value was 8.91.

Turning to “AATACATACACAAATACACACACAAATACATACACA [CACACA_site8134]”, the “gcPBM binding intensity (ln)” value is 10.1.

Take “CAAATACCCGGACACACACACACAAAAAAAAAAAAA [CACACA_site4441]”: the “gcPBM binding intensity (ln)” value came out at 9.99.

For the sequence “CAAATACACGGACACACACACACAAAAAAAAAAAAA [CACACA_site6385]”, the “gcPBM binding intensity (ln)” value came to 10.1.

For the sequence “ATAATATGAAAACACACACACACACTAGAAAAAAAA [CACACA_site5153]”, the “gcPBM binding intensity (ln)” value was found to be 10.3.

In the case of “TATATAAATATACAAACACACATACAAACATATATA [CACACA_site4754]”, the “gcPBM binding intensity (ln)” value came to 9.9.

With “AAAAAAATATATTCCTAATTTATGATTAAAAGGAAT [CACACA_negctrl_site751]”, the “gcPBM binding intensity (ln)” value was found to be 8.98.

Turning to “ATATATATATAATTATATAAAATATATCATATGTTA [XGTACX_negctrl_site47]”, the “gcPBM binding intensity (ln)” value turned out to be 9.15.

As to “CACGCATATATACATACATGCATATATACATCCATG [TGCATGCA_site667]”, the “gcPBM binding intensity (ln)” value was found to be 9.27.

As to “AAAACATACCTATATACACACATATAAATATAAATA [CACACA_site6956]”, the “gcPBM binding intensity (ln)” value was 9.71.

As to “CACAGATATATACATACACACATATATACACATATA [CACACA_site6323]”, the “gcPBM binding intensity (ln)” value is 9.72.

Consider “TAAATAAATTATTTTCGTACTTATTTATTTTAATTA [XGTACX_site283]”, for which the “gcPBM binding intensity (ln)” value amounted to 9.03.

For the sequence “GTAAAATTTACATAGAGTACTTATATTTTTTTCTGC [XGTACX_site3414]”, the “gcPBM binding intensity (ln)” value stood at 8.96.

Turning to “TACCAAAAGAAACACACACACAAAATATATAAATAT [CACACA_site1869]”, the “gcPBM binding intensity (ln)” value was 10.2.

With “TAAAAGAAAGCACATACACACACAAAAAAAAAAAAG [CACACA_site8159]”, the “gcPBM binding intensity (ln)” value came out at 10.2.

In the case of “AACAGATAAAAGGGTACACACATATATACAAGTACA [CACACA_site7959]”, the “gcPBM binding intensity (ln)” value turned out to be 9.9.

As to “TTTTTATTTTTTTACAGTACATAAAATAAATAAATA [XGTACX_site6596]”, the “gcPBM binding intensity (ln)” value is 8.84.

In the case of “CACACGCACAGACACACACACACACGGATATAAATA [CACACA_site6301]”, the “gcPBM binding intensity (ln)” value was 10.2.

Consider “AAAAAAAAAACATACACACACACAAATATTTATATA [CACACA_site437]”, for which the “gcPBM binding intensity (ln)” value is 10.1.

TTTTTTTTTCAAGAGGTGCGTGTATTTTAACAAAAA: the “gcPBM binding intensity (ln)” value was found to be 9.03.

As to “ATATATCATAATAGAGGTACACATATTATATATATA [XGTACX_site782]”, the “gcPBM binding intensity (ln)” value came to 9.29.

For the sequence “AGCACAAGCACAAGCACACATTTATATATAAATACA [CACACA_site4642]”, the “gcPBM binding intensity (ln)” value is 9.42.

For “TGATAATAAGCATACACACACACACCCAAAAAAAAA [CACACA_site721]”, the “gcPBM binding intensity (ln)” value worked out at 10.2.

In the case of “GTAAGAAACAGACACACACACATATATATATATATA [CACACA_site794]”, the “gcPBM binding intensity (ln)” value was determined as 9.79.

Consider “AAAAAAAACAGACACACACACATTCAATATAAAACA [CACACA_site41]”, for which the “gcPBM binding intensity (ln)” value amounted to 10.2.

With “TATATATATGTATATGTGCACAGTTTTCTTATTAAA [GTGCAC_site9990]”, the “gcPBM binding intensity (ln)” value stood at 9.24.

Consider “CACCCACCCACATACACACACATACACATATATATA [CACACA_site1722]”, for which the “gcPBM binding intensity (ln)” value was found to be 10.2.

Turning to “TGTCATGATACATACACACACATACCCATACCCATA [CACACA_site5211]”, the “gcPBM binding intensity (ln)” value amounted to 9.88.

Regarding “ACCGTGGGAAGACACACACACACACCCACATATATA [CACACA_site333]”, the “gcPBM binding intensity (ln)” value came out at 10.2.

As for “ATAATACCCAAGCACACACACACACCGATATATATA [CACACA_site8344]”, the “gcPBM binding intensity (ln)” value is 10.4.

Regarding “AAATAAAACAAACACACACACACATACACAAAAAAA [CACACA_site3849]”, the “gcPBM binding intensity (ln)” value turned out to be 10.2.

For “AGCAAATCAGATAGTAGTACATTTAAATTAGACTTT [XGTACX_site4172]”, the “gcPBM binding intensity (ln)” value is 9.19.

For “ATATATGCATATATATGTACATATATATATATATAT [XGTACX_site7403]”, the “gcPBM binding intensity (ln)” value came to 9.22.

Take “AATAAATATAAATACACACCCATATATATATATATA [CACACA_site5436]”: the “gcPBM binding intensity (ln)” value is 9.45.

Take “TAGTATTTATATGATTAACACACATATGGGTATTAA [CACACA_site8363]”: the “gcPBM binding intensity (ln)” value turned out to be 9.28.

As to “AAAAAAAAAACAAATACACACGCACCCAAAAAAAAA [CACACA_site8166]”, the “gcPBM binding intensity (ln)” value was determined as 9.81.

Turning to “TCTAATGATATATACACACACATATAGATTTATATA [CACACA_site7044]”, the “gcPBM binding intensity (ln)” value was 9.64.
